The record followed here is ChEMBL document CHEMBL1961873, “Compounds: GSK PKIS; Assays: Nanosyn kinase panel” (2012).

In test [1] the target is Sphingosine kinase 1 (Homo sapiens) (UniProt Q9NYA1). The conditions noted are these: at 1 µM.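 Note: mean SPHK1 inhibition value reported from the GSK PKIS kinase panel screen.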
In test [2] the target is T1, Sphingosine kinase 2 (Homo sapiens) (UniProt Q9NRA0).
T1 sequence (whole entry): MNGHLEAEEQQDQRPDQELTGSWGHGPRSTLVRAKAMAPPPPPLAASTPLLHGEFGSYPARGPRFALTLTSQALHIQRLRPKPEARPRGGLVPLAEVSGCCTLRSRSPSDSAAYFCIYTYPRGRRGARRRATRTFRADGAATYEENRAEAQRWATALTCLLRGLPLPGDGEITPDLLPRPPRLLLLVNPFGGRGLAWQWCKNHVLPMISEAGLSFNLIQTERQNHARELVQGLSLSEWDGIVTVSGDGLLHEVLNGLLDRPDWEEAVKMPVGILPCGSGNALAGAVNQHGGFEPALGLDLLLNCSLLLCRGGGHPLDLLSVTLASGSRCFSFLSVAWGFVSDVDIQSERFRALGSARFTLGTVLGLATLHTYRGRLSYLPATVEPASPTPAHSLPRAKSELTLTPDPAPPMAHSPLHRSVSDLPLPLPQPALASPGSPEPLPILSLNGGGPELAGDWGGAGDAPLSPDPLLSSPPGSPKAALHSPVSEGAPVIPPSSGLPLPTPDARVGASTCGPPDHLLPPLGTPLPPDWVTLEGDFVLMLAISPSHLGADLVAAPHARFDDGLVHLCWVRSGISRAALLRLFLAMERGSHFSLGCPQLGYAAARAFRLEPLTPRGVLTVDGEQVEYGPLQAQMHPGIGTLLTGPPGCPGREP
The conditions noted are these: at 0.1 µM.

Test [3] concerns the target T1, Sphingosine kinase 2 (Homo sapiens). The conditions noted are these: at 1 µM.
For test [4], the target named is Casein kinase II subunit alpha (Homo sapiens) (UniProt P68400). To be noted: at 0.1 µM.
Casein kinase II subunit alpha (Homo sapiens), sequence (P68400 whole entry, looked up): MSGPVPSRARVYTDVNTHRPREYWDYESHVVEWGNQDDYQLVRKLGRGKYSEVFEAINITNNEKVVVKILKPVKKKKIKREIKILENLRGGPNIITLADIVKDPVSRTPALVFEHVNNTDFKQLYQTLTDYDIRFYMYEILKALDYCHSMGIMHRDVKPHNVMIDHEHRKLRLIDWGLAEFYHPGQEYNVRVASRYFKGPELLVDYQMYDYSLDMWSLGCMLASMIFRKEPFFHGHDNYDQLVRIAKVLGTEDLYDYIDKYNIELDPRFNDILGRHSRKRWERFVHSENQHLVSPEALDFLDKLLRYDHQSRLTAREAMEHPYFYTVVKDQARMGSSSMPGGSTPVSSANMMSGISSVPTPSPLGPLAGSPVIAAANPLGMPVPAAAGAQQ
Test [5] has the same target. The conditions noted are these: at 1 µM.
Test [6] has as its target T2, Inhibitor of nuclear factor kappa-B kinase subunit alpha (Homo sapiens) (UniProt O15111).
T2 sequence (whole entry): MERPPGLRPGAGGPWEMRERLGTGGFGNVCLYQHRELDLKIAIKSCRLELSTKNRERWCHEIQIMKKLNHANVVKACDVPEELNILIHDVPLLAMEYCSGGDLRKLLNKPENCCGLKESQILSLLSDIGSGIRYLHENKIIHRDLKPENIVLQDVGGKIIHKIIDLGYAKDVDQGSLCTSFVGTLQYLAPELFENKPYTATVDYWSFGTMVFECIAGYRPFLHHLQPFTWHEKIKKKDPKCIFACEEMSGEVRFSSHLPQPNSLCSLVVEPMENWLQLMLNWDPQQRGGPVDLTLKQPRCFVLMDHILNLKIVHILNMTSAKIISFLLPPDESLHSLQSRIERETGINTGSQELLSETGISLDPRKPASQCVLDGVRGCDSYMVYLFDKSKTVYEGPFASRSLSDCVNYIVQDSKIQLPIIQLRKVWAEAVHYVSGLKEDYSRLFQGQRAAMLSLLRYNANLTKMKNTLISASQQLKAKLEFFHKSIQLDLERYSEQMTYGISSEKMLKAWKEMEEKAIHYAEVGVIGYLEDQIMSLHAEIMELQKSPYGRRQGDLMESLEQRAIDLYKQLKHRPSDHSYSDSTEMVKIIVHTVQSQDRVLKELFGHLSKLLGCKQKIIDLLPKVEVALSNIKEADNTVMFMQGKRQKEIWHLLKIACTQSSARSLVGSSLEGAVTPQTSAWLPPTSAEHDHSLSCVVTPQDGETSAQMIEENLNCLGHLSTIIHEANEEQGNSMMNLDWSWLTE
To be noted: at 0.1 µM.

For test [7], the target named is T2, Inhibitor of nuclear factor kappa-B kinase subunit alpha (Homo sapiens). To be noted: at 1 µM.
The target in test [8] is T3, Inhibitor of nuclear factor kappa-B kinase subunit beta (Homo sapiens) (UniProt O14920).
T3 sequence (whole entry): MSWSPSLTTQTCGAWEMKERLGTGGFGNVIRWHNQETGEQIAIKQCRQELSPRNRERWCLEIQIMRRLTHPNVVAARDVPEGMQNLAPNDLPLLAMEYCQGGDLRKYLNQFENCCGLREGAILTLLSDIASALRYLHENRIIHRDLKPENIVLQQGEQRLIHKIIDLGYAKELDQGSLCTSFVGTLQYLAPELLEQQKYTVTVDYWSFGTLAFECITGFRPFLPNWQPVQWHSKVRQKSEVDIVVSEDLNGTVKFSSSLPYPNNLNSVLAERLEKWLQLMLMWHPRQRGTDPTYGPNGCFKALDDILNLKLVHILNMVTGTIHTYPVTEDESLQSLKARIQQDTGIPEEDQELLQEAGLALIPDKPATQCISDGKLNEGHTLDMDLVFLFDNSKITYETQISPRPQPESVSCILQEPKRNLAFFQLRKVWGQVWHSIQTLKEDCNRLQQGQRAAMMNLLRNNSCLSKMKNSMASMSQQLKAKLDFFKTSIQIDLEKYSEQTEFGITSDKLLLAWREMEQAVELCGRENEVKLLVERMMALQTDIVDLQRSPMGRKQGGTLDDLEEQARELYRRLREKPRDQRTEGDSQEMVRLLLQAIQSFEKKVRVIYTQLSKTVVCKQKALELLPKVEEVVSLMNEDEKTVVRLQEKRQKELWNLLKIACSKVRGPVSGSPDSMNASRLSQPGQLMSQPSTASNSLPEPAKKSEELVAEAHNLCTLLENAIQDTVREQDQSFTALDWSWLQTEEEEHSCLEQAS
To be noted: at 0.1 µM.

Test [9] deals with T3, Inhibitor of nuclear factor kappa-B kinase subunit beta (Homo sapiens). The conditions noted are these: at 1 µM.
Test [10] concerns the target T4, Inhibitor of nuclear factor kappa-B kinase subunit epsilon (Homo sapiens) (UniProt Q14164).
T4 sequence (whole entry): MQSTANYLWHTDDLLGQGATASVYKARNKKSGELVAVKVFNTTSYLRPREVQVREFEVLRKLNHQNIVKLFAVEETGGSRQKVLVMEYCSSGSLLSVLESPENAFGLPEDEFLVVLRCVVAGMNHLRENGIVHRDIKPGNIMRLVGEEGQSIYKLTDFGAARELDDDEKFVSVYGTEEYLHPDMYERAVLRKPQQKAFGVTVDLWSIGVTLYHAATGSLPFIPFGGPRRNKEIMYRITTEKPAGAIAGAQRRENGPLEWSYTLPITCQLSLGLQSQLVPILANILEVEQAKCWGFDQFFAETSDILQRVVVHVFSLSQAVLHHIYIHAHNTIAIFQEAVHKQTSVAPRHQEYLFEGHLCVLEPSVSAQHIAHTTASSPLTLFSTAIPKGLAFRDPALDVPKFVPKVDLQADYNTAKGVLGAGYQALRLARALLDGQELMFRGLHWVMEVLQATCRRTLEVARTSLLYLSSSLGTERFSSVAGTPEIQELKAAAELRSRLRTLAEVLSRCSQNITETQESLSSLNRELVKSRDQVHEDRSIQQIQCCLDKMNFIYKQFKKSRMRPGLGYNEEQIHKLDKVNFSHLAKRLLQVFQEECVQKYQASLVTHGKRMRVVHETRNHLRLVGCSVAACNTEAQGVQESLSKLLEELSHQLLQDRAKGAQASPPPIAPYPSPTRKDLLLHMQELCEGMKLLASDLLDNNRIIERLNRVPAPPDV
The conditions noted are these: at 0.1 µM.

Test [11] has as its target T4, Inhibitor of nuclear factor kappa-B kinase subunit epsilon (Homo sapiens). The conditions noted are these: at 1 µM.
Test [12] deals with T5, Serine/threonine-protein kinase Nek1 (Homo sapiens) (UniProt Q96PY6).
T5 sequence (whole entry): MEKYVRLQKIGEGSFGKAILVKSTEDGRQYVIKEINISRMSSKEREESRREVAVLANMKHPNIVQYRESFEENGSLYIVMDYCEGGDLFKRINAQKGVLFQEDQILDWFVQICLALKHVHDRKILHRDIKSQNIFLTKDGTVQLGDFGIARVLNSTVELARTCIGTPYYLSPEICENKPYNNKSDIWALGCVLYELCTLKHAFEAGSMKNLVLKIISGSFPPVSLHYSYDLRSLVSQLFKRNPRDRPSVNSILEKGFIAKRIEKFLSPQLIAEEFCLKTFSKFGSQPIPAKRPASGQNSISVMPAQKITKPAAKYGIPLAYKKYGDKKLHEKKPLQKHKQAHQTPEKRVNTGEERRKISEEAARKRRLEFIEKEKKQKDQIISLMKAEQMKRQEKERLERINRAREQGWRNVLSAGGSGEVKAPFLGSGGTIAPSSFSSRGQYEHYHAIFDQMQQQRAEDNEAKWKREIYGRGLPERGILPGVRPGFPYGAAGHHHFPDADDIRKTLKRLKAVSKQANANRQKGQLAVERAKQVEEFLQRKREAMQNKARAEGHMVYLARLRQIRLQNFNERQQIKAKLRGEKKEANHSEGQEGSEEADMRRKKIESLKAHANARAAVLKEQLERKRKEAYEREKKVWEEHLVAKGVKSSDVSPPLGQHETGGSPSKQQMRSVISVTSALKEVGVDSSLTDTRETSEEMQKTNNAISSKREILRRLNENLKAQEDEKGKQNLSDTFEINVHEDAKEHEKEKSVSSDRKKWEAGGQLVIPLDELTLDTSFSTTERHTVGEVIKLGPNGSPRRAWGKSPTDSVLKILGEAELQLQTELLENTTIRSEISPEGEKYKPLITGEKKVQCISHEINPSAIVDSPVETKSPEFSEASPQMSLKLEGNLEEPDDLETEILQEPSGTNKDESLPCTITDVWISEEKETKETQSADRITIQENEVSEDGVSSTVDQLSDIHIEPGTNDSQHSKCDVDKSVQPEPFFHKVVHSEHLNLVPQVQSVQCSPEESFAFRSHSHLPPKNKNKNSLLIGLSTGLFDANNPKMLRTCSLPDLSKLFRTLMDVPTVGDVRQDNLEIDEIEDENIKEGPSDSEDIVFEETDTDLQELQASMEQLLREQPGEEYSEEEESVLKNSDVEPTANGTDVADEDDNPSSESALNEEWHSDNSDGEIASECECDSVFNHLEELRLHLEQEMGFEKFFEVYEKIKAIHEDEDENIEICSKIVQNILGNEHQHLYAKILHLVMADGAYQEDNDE
To be noted: at 0.1 µM.

Test [13] has as its target T5, Serine/threonine-protein kinase Nek1 (Homo sapiens). The conditions noted are these: at 1 µM.
Test [14] has as its target T6, Serine/threonine-protein kinase Nek2 (Homo sapiens) (UniProt P51955).
T6 sequence (whole entry): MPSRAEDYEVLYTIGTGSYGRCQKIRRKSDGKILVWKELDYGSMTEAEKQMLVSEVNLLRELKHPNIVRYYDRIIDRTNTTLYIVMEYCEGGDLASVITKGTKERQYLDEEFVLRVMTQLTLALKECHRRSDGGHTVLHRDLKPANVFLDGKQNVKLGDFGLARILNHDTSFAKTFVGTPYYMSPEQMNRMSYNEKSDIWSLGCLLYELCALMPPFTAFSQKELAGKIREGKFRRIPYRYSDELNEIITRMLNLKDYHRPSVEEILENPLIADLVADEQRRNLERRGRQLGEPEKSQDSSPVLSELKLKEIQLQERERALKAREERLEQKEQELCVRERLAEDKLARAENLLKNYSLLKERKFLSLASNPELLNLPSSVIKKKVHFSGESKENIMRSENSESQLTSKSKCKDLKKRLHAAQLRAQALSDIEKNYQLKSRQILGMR
The conditions noted are these: at 0.1 µM.

For test [15], the target named is T6, Serine/threonine-protein kinase Nek2 (Homo sapiens). To be noted: at 1 µM.
Test [16] addresses Serine/threonine-protein kinase Nek6 (Homo sapiens) (UniProt Q9HC98). The conditions noted are these: at 0.1 µM.
The target is the same in test [17]. To be noted: at 1 µM.
The target of test [18] is Serine/threonine-protein kinase Nek7 (Homo sapiens) (UniProt Q8TDX7). The conditions noted are these: at 0.1 µM.
Serine/threonine-protein kinase Nek7 (Homo sapiens), sequence (Q8TDX7 whole entry, looked up): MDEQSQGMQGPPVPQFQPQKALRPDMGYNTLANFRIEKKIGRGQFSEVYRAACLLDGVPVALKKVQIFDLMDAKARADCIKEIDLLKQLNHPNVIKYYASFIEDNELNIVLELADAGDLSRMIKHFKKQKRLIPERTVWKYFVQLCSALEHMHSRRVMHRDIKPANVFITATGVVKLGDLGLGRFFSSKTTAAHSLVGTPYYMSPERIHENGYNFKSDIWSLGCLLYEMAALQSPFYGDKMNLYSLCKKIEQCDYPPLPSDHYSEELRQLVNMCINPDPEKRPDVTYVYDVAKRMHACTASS
For test [19] the target is unchanged. The conditions noted are these: at 1 µM.
The target of test [20] is T7, Serine/threonine-protein kinase Nek9 (Homo sapiens) (UniProt Q8TD19).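 Note: reported value is the mean percent inhibition of NEK9.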
T7 sequence (whole entry): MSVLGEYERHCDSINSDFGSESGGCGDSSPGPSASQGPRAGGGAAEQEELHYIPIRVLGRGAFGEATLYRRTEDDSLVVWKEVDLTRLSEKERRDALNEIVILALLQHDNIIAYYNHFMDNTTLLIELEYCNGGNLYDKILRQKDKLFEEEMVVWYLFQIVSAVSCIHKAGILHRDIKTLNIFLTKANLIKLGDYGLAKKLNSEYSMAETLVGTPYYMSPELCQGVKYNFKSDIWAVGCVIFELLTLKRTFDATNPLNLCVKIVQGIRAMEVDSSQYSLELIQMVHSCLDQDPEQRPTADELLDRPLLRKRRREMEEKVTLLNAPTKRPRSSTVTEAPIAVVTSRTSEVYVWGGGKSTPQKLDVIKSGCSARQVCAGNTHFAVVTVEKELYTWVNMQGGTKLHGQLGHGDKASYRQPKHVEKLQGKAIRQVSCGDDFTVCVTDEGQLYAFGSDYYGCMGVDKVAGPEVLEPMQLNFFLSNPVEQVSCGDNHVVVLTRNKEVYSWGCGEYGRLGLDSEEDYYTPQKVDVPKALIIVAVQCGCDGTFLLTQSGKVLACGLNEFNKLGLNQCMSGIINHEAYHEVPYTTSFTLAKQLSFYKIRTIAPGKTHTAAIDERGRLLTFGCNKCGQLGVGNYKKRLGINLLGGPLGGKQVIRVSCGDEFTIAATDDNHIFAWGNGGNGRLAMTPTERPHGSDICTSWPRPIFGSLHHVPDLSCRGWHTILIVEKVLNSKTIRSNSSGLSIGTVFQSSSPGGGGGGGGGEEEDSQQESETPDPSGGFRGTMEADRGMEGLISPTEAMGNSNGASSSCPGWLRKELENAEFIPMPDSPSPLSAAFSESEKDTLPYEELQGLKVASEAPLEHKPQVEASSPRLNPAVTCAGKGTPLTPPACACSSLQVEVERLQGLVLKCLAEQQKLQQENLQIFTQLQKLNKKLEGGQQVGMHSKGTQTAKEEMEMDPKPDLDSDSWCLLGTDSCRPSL
To be noted: at 0.1 µM.

Serine/threonine-protein kinase Nek6 (Homo sapiens), sequence (Q9HC98 whole entry): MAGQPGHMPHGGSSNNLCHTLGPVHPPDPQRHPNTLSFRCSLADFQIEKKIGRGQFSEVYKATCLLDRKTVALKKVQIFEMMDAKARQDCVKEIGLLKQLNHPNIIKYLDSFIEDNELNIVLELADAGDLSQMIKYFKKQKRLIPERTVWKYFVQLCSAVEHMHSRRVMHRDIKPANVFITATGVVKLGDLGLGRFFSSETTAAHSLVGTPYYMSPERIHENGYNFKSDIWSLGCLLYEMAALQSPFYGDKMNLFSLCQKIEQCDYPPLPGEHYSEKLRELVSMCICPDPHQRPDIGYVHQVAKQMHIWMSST
Sphingosine kinase 1 (Homo sapiens), sequence (Q9NYA1 whole entry): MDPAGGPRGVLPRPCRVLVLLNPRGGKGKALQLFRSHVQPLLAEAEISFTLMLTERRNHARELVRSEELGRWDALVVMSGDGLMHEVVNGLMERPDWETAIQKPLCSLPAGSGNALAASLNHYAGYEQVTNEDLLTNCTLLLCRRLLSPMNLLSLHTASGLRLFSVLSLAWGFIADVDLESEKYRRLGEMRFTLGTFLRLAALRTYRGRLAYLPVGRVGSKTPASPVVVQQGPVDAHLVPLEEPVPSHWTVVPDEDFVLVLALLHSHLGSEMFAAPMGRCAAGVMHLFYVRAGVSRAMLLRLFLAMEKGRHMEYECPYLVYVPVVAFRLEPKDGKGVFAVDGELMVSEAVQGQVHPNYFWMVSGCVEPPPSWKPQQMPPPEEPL

In general, inhibition refers to the change of the read-out against control, counted positive when it falls. With `COc1cc2c(cc1Nc1nc(Nc3ccsc3C(N)=O)c3cc[nH]c3n1)N(C(=O)CN(C)C)CCC2(C)C`, the inhibition in [1] is 1.56%; in [2], -0.3%; in [3] it was -2.8%; in test [4], 39.4%; in test [5] it was 75.3%; in test [6], 5.27%. The inhibition in test [7] came to 0.27%; in [8], 8.68%; in test [9] it was 6.07%; in test [10], 10.8%; in test [11] it was 35.2%; in test [12], 2.74%. Also, the inhibition in test [13] turned out to be 2.8%; in test [14], 6.02%; in [15] it was 7.22%; in test [16] it was 2.59%; in [17], 5.27%; in test [18], 12.7%. Moreover, the inhibition is 42.1% in test [19] and 4.77% in test [20].
